# Assay results taken from the supplement of paper PMC4466140.
# Tests used:
# Test in all cases: SPOT peptide array binding signal intensity (averaged, normalized) (arbitrary units (background-subtracted, floor 0; scale differs between SH3 domains)); higher = stronger binding of the SH3 domain to the peptide
# [1] = target: AgAbp1
# Method in brief: (§1)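 Binding signal refers to normalized, background-subtracted spot intensity averaged over replicates, expressed in arbitrary units that differ between domains. GST-fused SH3 domains from four yeast species were incubated at 10 μg/ml overnight at 4°C on cellulose membranes of synthetic 15-mer peptides with cysteines replaced by serines. Bound protein was detected with anti-GST antibody, an HRP anti-mouse secondary and luminol, and quantified with Genespotter.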
# [2] = target: AgBbc1
# Method in brief: as §1
# [3] = target: AgBem1-D1
# Method in brief: as §1
# [4] = target: AgBzz1-D1
# Method in brief: as §1
# [5] = target: AgBzz1-D2
# Method in brief: as §1
# [6] = target: AgCyk3
# Method in brief: as §1
# [7] = target: AgFus1
# Method in brief: as §1
# [8] = target: AgHof1
# Method in brief: as §1
# [9] = target: AgHse1
# Method in brief: as §1
# [10] = target: AgLsb1
# Method in brief: as §1
# [11] = target: AgLsb4
# Method in brief: as §1
# [12] = target: AgMyo5
# Method in brief: as §1
# [13] = target: AgNbp2
# Method in brief: as §1
# [14] = target: AgRvs167
# Method in brief: as §1
# [15] = target: AgSho1
# Method in brief: as §1
# [16] = target: AgSla1-D1-D2
# Method in brief: as §1
# [17] = target: AgSla1-D3
# Method in brief: as §1
# [18] = target: CaAbp1-D1
# Method in brief: as §1
# [19] = target: CaAbp1-D2
# Method in brief: as §1
# [20] = target: CaBbc1
# Method in brief: as §1
# [21] = target: CaBem1-D1
# Method in brief: as §1
# [22] = target: CaBzz1-D1
# Method in brief: as §1
# [23] = target: CaBzz1-D2
# Method in brief: as §1
# [24] = target: CaCyk3
# Method in brief: as §1
# [25] = target: CaFus1
# Method in brief: as §1
# [26] = target: CaHof1
# Method in brief: as §1
# [27] = target: CaHse1
# Method in brief: as §1
# [28] = target: CaLsb1
# Method in brief: as §1
# [29] = target: CaLsb4
# Method in brief: as §1
# [30] = target: CaMyo5
# Method in brief: as §1
# [31] = target: CaNbp2
# Method in brief: as §1
# [32] = target: CaRvs167
# Method in brief: as §1
# [33] = target: CaRvs167-3
# Method in brief: as §1
# [34] = target: CaSho1
# Method in brief: as §1
# [35] = target: CaSla1-D1-D2
# Method in brief: as §1
# [36] = target: CaSla1-D3
# Method in brief: as §1
# [37] = target: ScAbp1
# Method in brief: as §1
# [38] = target: ScBbc1
# Method in brief: as §1
# [39] = target: ScBem1-D1
# Method in brief: as §1
# [40] = target: ScBzz1-D1
# Method in brief: as §1
# [41] = target: ScBzz1-D2
# Method in brief: as §1
# [42] = target: ScCyk3
# Method in brief: as §1
# [43] = target: ScFus1
# Method in brief: as §1
# [44] = target: ScHof1
# Method in brief: as §1
# [45] = target: ScHse1
# Method in brief: as §1
# [46] = target: ScLsb1
# Method in brief: as §1
# [47] = target: ScLsb2
# Method in brief: as §1
# [48] = target: ScLsb3
# Method in brief: as §1
# [49] = target: ScLsb4
# Method in brief: as §1
# [50] = target: ScMyo3
# Method in brief: as §1
# [51] = target: ScMyo5
# Method in brief: as §1
# [52] = target: ScNbp2
# Method in brief: as §1
# [53] = target: ScPex13
# Method in brief: as §1
# [54] = target: ScRvs167
# Method in brief: as §1
# [55] = target: ScSho1
# Method in brief: as §1
# [56] = target: ScSla1-D1-D2
# Method in brief: as §1
# [57] = target: ScSla1-D3
# Method in brief: as §1
# [58] = target: SpAbp1-D1
# Method in brief: as §1
# [59] = target: SpBbc1
# Method in brief: as §1
# [60] = target: SpBzz1-D1
# Method in brief: as §1
# [61] = target: SpBzz1-D2
# Method in brief: as §1
# [62] = target: SpCyk3
# Method in brief: as §1
# [63] = target: SpHof1
# Method in brief: as §1
# [64] = target: SpHof1-2
# Method in brief: as §1
# [65] = target: SpHof1-3
# Method in brief: as §1
# [66] = target: SpHse1
# Method in brief: as §1
# [67] = target: SpLsb1
# Method in brief: as §1
# [68] = target: SpLsb4
# Method in brief: as §1
# [69] = target: SpMyo1
# Method in brief: as §1
# [70] = target: SpNbp2
# Method in brief: as §1
# [71] = target: SpPex13
# Method in brief: as §1
# [72] = target: SpRvs167
# Method in brief: as §1
# [73] = target: SpSla1-D1-D2
# Method in brief: as §1
# [74] = target: SpSla1-D3
# Method in brief: as §1
binder,measurement,setting,value
VPVAPPPPPASLGQS,SPOT peptide array binding signal intensity,[1],≤ 0
same,SPOT peptide array binding signal intensity,[2],≤ 0
same,SPOT peptide array binding signal intensity,[3],15
same,SPOT peptide array binding signal intensity,[4],0.5
same,SPOT peptide array binding signal intensity,[5],≤ 0
same,SPOT peptide array binding signal intensity,[6],≤ 0
same,SPOT peptide array binding signal intensity,[7],≤ 0
same,SPOT peptide array binding signal intensity,[8],≤ 0
same,SPOT peptide array binding signal intensity,[9],17
same,SPOT peptide array binding signal intensity,[10],0.25
same,SPOT peptide array binding signal intensity,[11],≤ 0
same,SPOT peptide array binding signal intensity,[12],4.25
same,SPOT peptide array binding signal intensity,[13],≤ 0
same,SPOT peptide array binding signal intensity,[14],3
same,SPOT peptide array binding signal intensity,[15],≤ 0
same,SPOT peptide array binding signal intensity,[16],6
same,SPOT peptide array binding signal intensity,[17],1
same,SPOT peptide array binding signal intensity,[18],2
same,SPOT peptide array binding signal intensity,[19],4
same,SPOT peptide array binding signal intensity,[20],0.5
same,SPOT peptide array binding signal intensity,[21],≤ 0
same,SPOT peptide array binding signal intensity,[22],89
same,SPOT peptide array binding signal intensity,[23],9.5
same,SPOT peptide array binding signal intensity,[24],≤ 0
same,SPOT peptide array binding signal intensity,[25],16
same,SPOT peptide array binding signal intensity,[26],≤ 0
same,SPOT peptide array binding signal intensity,[27],≤ 0
same,SPOT peptide array binding signal intensity,[28],0.75
same,SPOT peptide array binding signal intensity,[29],≤ 0
same,SPOT peptide array binding signal intensity,[30],13.5
same,SPOT peptide array binding signal intensity,[31],17.5
same,SPOT peptide array binding signal intensity,[32],≤ 0
same,SPOT peptide array binding signal intensity,[33],1.5
same,SPOT peptide array binding signal intensity,[34],28
same,SPOT peptide array binding signal intensity,[35],≤ 0
same,SPOT peptide array binding signal intensity,[36],≤ 0
same,SPOT peptide array binding signal intensity,[37],0.5
same,SPOT peptide array binding signal intensity,[38],2.5
same,SPOT peptide array binding signal intensity,[39],0.5
same,SPOT peptide array binding signal intensity,[40],3
same,SPOT peptide array binding signal intensity,[41],8.5
same,SPOT peptide array binding signal intensity,[42],≤ 0
same,SPOT peptide array binding signal intensity,[43],≤ 0
same,SPOT peptide array binding signal intensity,[44],≤ 0
same,SPOT peptide array binding signal intensity,[45],4
same,SPOT peptide array binding signal intensity,[46],≤ 0
same,SPOT peptide array binding signal intensity,[47],≤ 0
same,SPOT peptide array binding signal intensity,[48],≤ 0
same,SPOT peptide array binding signal intensity,[49],4
same,SPOT peptide array binding signal intensity,[50],372
same,SPOT peptide array binding signal intensity,[51],91
same,SPOT peptide array binding signal intensity,[52],≤ 0
same,SPOT peptide array binding signal intensity,[53],≤ 0
same,SPOT peptide array binding signal intensity,[54],≤ 0
same,SPOT peptide array binding signal intensity,[55],3
same,SPOT peptide array binding signal intensity,[56],≤ 0
same,SPOT peptide array binding signal intensity,[57],1.5
same,SPOT peptide array binding signal intensity,[58],≤ 0
same,SPOT peptide array binding signal intensity,[59],≤ 0
same,SPOT peptide array binding signal intensity,[60],237
ATNVPVAPPPPPASL,SPOT peptide array binding signal intensity,[31],18
same,SPOT peptide array binding signal intensity,[32],≤ 0
same,SPOT peptide array binding signal intensity,[33],6.5
same,SPOT peptide array binding signal intensity,[34],≤ 0
same,SPOT peptide array binding signal intensity,[35],≤ 0
same,SPOT peptide array binding signal intensity,[36],≤ 0
same,SPOT peptide array binding signal intensity,[37],1
same,SPOT peptide array binding signal intensity,[38],2.25
same,SPOT peptide array binding signal intensity,[39],≤ 0
same,SPOT peptide array binding signal intensity,[40],≤ 0
same,SPOT peptide array binding signal intensity,[41],2
same,SPOT peptide array binding signal intensity,[42],1
same,SPOT peptide array binding signal intensity,[43],≤ 0
same,SPOT peptide array binding signal intensity,[44],≤ 0
same,SPOT peptide array binding signal intensity,[45],≤ 0
same,SPOT peptide array binding signal intensity,[46],0.25
same,SPOT peptide array binding signal intensity,[47],≤ 0
same,SPOT peptide array binding signal intensity,[48],≤ 0
same,SPOT peptide array binding signal intensity,[49],2
same,SPOT peptide array binding signal intensity,[50],1430
same,SPOT peptide array binding signal intensity,[51],161
same,SPOT peptide array binding signal intensity,[52],≤ 0
same,SPOT peptide array binding signal intensity,[53],≤ 0
same,SPOT peptide array binding signal intensity,[54],≤ 0
same,SPOT peptide array binding signal intensity,[55],≤ 0
same,SPOT peptide array binding signal intensity,[56],≤ 0
same,SPOT peptide array binding signal intensity,[57],2.25
same,SPOT peptide array binding signal intensity,[58],≤ 0
same,SPOT peptide array binding signal intensity,[59],≤ 0
same,SPOT peptide array binding signal intensity,[60],125
same,SPOT peptide array binding signal intensity,[61],≤ 0
same,SPOT peptide array binding signal intensity,[62],≤ 0
same,SPOT peptide array binding signal intensity,[63],≤ 0
same,SPOT peptide array binding signal intensity,[64],≤ 0
same,SPOT peptide array binding signal intensity,[65],≤ 0
same,SPOT peptide array binding signal intensity,[66],8.75
same,SPOT peptide array binding signal intensity,[67],≤ 0
same,SPOT peptide array binding signal intensity,[68],≤ 0
same,SPOT peptide array binding signal intensity,[69],339
same,SPOT peptide array binding signal intensity,[70],27.5
same,SPOT peptide array binding signal intensity,[71],≤ 0
same,SPOT peptide array binding signal intensity,[72],≤ 0
same,SPOT peptide array binding signal intensity,[73],≤ 0
same,SPOT peptide array binding signal intensity,[74],≤ 0
